From PubChem BioAssay AID1645857 (Buhrlage Lab, Dana-Farber Cancer Institute and Novartis …, 2021) come the findings set out here.

Among all 47,000 compounds or so, about 1,400 (3%) were called active. This excerpt belongs to a sample that is enriched for actives. Values without a mark were called inactive. Cut-off read from the data, not from the text of the source: active = inhibition above about 30%; inactive = the rest.

Sequence of Ubiquitin carboxyl-terminal hydrolase 28 (Homo sapiens) (Q96RU2 whole entry, looked up): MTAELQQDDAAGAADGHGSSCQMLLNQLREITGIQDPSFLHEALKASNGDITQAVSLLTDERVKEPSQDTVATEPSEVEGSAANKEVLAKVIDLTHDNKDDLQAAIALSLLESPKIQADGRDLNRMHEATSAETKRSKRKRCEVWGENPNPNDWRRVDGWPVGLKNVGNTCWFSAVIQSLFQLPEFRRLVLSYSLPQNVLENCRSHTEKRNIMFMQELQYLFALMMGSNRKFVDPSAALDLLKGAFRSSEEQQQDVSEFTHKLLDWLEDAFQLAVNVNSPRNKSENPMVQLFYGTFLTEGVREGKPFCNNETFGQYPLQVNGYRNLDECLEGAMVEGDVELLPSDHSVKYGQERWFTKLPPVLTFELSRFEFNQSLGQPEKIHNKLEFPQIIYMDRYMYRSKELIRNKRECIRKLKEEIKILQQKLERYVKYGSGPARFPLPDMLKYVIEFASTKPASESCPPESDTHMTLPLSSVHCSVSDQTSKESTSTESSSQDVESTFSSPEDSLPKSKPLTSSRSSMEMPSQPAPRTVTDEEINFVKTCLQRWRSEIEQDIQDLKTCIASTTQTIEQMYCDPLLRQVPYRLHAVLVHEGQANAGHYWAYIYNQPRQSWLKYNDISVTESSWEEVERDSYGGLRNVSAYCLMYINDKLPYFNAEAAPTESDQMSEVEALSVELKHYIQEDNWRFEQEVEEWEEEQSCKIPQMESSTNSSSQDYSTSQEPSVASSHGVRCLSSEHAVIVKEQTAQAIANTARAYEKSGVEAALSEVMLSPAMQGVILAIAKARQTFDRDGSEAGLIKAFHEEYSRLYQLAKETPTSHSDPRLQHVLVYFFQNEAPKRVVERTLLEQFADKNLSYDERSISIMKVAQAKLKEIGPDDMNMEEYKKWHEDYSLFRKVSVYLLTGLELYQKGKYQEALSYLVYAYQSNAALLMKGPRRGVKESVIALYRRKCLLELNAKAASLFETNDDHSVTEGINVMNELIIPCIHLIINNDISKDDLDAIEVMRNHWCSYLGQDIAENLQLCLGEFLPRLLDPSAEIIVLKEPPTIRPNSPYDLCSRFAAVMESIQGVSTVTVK

The assay addresses Ubiquitin carboxyl-terminal hydrolase 28 (Homo sapiens) (UniProt Q96RU2). In words: blocks human USP28 ubiquitin-rhodamine cleavage (AID 1645857). The following applies: purified USP28, Ub-rhodamine cleavage fluorescence, 30 min; at 25 µM; stronger effect = higher value.
The inhibition is the change of the read-out against control, counted positive when it falls. As to `CCC(Oc1ccccc1)C(=O)NCc1ccc2c(c1)OCO2` (centres undefined), the inhibition was 6.67%. The same measure for `CC1CCc2c(sc3ncnc(OCc4cccc([N+](=O)[O-])c4)c23)C1` (centres undefined): 94.8% (active). In the case of `CC1CCCCN1Cc1nc2c([nH]1)c(=O)n(C)c(=O)n2C` (centres undefined), the inhibition was -0.186%. The same measure for `CS(=O)(=O)c1ccc(Oc2ncc(-c3cccs3)cn2)cc1`: 3.89%. Regarding `Cc1ccccc1NC(=O)c1ccc(-c2nc3cccnc3n(C3CCCC3)c2=O)cc1`, the inhibition is -11.7%. The same measure for `Cn1ccc(C(=O)NCc2cnc(C3CCCCO3)nc2)n1` (centres undefined): 6.1%; for `CC(C)c1cc(N2CCN(CCc3ccccc3)CC2)n2c(nc3ccccc32)c1C#N`: -23.5%; for `Cc1cc(-c2nnc(SCC(=O)Nc3ccc(Br)c(C)c3)n2N)n[nH]1`: 38.4% (active). With `CC(=O)c1ccc(N2CCN(CC(=O)c3c(N)n(Cc4ccccc4)c(=O)n(C)c3=O)CC2)cc1`, the inhibition is -11.8%. Regarding `O=C(CC1CCCC1)N1CCCC(n2c(=O)[nH]c3cncnc32)C1` (centres undefined), the inhibition was -14.3%.

`C#CCOc1ccc2ccccc2c1CN1CCc2ccccc2C1`: the inhibition was 39.7% (active). As to `O=C(c1cccnc1)N1CCN(c2cc(-c3ccccc3)[nH]n2)CC1`, the inhibition is 4.54%. Take `COc1ccc(C)cc1NC(=O)Cn1c(=O)nc(N(C)c2ccccc2)c2ccccc21`: the inhibition was 20.4%. As to `O=C(c1ccc(N2CCCC2)nn1)N1CCN(c2ccccn2)CC1`, the inhibition was 2.13%.

With `CCc1ccccc1NC(=O)N1CCCC1c1ccnn1CC` (centres undefined), the inhibition is 12.8%. In the case of `Cc1ccccc1Nc1nc(N)nc(CSc2ccccc2)n1`, the inhibition is -0.136%.

As to `COc1ccc(CCNC(=O)c2ccc3ccccc3c2)cc1OC`, the inhibition is 54.7% (active). The figure for `Cc1ccc(S(=O)(=O)NCC(c2ccc3c(c2)CCN3C)N2CCCC2)c(C)c1` (centres undefined) is -0.036%; for `COc1ccc2[nH]c3c(NCCCN4CCOCC4)ncnc3c2c1` it is -8.4%; for `c1cc(CNCc2ccc3c(c2)OCO3)ccn1` it is -2.19%. `COc1ccccc1CCNC(=O)CCc1c(C)c2ccc(O)c(C)c2oc1=O`: the inhibition is 2.41%. For the compound `O=C(CSc1ncnc2c1oc1ccccc12)NC1CCCC1`, the inhibition was 46.9% (active). The same measure for `COc1ccc(CNC(=O)[C@H](CCSC)NC(=O)[C@@H]2Cc3c([nH]c4ccccc34)C3c4ccccc4C(=O)N32)cc1` (some centres undefined): -15%. In the case of `COC(=O)c1cc2c(ccn2C)n1CC(=O)NC1CCCC1`, the inhibition is -250%. As to `COc1ccccc1NC(=O)C1=C(C)Nc2ncnn2C1c1ccc(C)o1` (centres undefined), the inhibition was 1.41%. For `Cc1ccccc1NC(=O)Cc1csc2nc(-c3ccc(F)cc3)cn12`, the inhibition is 37.7% (active). Regarding `COCCN1C[C@@]23CN(C(=O)NCc4ccccc4)C[C@@H](C[C@@H]2S1(=O)=O)O3`, the inhibition is 5.8%. For the compound `CCc1ccc(NC(=O)N2C[C@H]3C[C@H]4[C@](C2)(CN(Cc2cccnc2)S4(=O)=O)O3)cc1`, the inhibition is 1.25%. As to `O=C(CCc1csc(NC(=O)c2ccc(=O)[nH]c2)n1)NCCc1c[nH]c2ccccc12`, the inhibition is -13.5%.

With `CC(=O)N1CCc2cc(S(=O)(=O)NCC(=O)NCc3ccc4c(c3)OCO4)ccc21`, the inhibition is -1.7%. `CCOc1ccccc1-c1nc(-c2nnn(Cc3ccccc3)c2C)no1`: the inhibition is 41.4% (active). In the case of `COc1ccccc1N1C(=O)c2ccccc2N2C(=O)c3ccccc3C12` (centres undefined), the inhibition is 6.01%. As to `O=S(=O)(c1ccc(Cl)cc1)N1CCc2nc[nH]c2C1`, the inhibition is -11.8%. As for `CSc1ncccc1C(=O)Nc1ccnn1C(C)c1ccncc1` (centres undefined), the inhibition was -28.1%. The figure for `O=C(NCc1ccccc1)c1noc2c1CCc1sccc1-2` is 0.0745%; for `O=C(/C=C/c1ccc(Cl)cc1)Nc1ccc2c(c1)OCCO2` it is 35.4% (active). Take `N#Cc1ccc(NC(=O)Nc2cccn(Cc3ccccc3F)c2=O)cc1`: the inhibition is 86.6% (active). The same measure for `O=C(c1cccc(Nc2ncccn2)c1)N1CCOCC2(C1)CN(c1ccccc1)C(=O)O2` (centres undefined): -1.6%. `Cc1nc(C2CCCN(C(=O)c3cccnc3N)C2)nc2c1CC(=O)N2Cc1ccccc1` (centres undefined): the inhibition is -6.04%.

For `Cc1ccc(-n2cc(-c3noc(C(=O)Nc4ccc(F)cc4C)n3)nn2)cc1`, the inhibition is 13.4%. For `O=C(CCN1C(=O)c2cccnc2Sc2ccccc21)Nc1cc(F)ccc1F`, the inhibition was 11%. Consider `COc1ccc(C(=O)N2CCCN(c3ncccc3-c3nc(C)no3)CC2)cc1`, for which the inhibition is 5.18%. The same measure for `COc1ccc(N(CC(=O)N2CCc3ccccc32)S(=O)(=O)c2ccccc2)cc1`: -2%. As for `Cc1ccc(C(=O)Nc2nccnc2C(=O)NCc2ccc3c(c2)OCO3)cc1`, the inhibition is -7.28%.

As to `CC(=O)c1ccc(Cc2ncc(C(F)(F)F)cc2Cl)s1`, the inhibition was 61% (active).

`O=C1NC2(CCCc3ccccc32)C(=O)N1Cc1csc(-c2ccc(Cl)cc2)n1` (centres undefined): the inhibition is 2.68%. The figure for `O=C(NC1CCCC1)c1ccccc1N1C(=O)[C@@H]2Cc3c([nH]c4ccccc34)C(c3ccc(F)cc3)N2C1=O` (some centres undefined) is -2.2%; for `Cc1cc(C)c(NC(=O)CCN2C(=O)c3cccnc3Sc3ccccc32)c(C)c1` it is 32.4% (active). As to `Cc1cccc(CNC(=O)C2CCN(c3cnc4nccnc4c3)CC2)c1`, the inhibition was -81.1%. The same measure for `O=C(CSc1nnc(-c2ccc3c(c2)OCO3)n1-c1ccccc1)OCC(=O)c1ccccc1`: 14.9%. Take `Cc1cc(F)ccc1NC(=O)Cc1n[nH]c(Cc2ccccc2)n1`: the inhibition was -17.7%. Take `Cc1cc(C)n(CC2CCCCN2CC(=O)NC2(C#N)CCCC2)n1` (centres undefined): the inhibition is 0.626%.

Regarding `COc1ccccc1CC(NC(C)=O)C(=O)NC1CCN(C(=O)c2cccc(C)c2)CC1` (centres undefined), the inhibition was -1.93%. On to `COc1ccc(NC(=O)c2cc(=O)[nH]c3ccccc23)cc1S(=O)(=O)N1CCOCC1`, for which the inhibition was -0.445%. The figure for `COc1ccccc1NC(=O)CCC(=O)N1CCSc2ccccc21` is -4.12%; for `COC(=O)c1ccc(C2Oc3ccccc3CN2c2ccccc2Cl)cc1` (centres undefined) it is 34.3% (active); for `NC(=O)c1c(NC(=O)/C=C/C(=O)O)sc2c1CCCCCC2` it is -7.88%. For `Cc1oc(-c2cccc(Cl)c2)nc1Cn1c(=O)n(C(C)C)c(=O)c2ccccc21`, the inhibition was -19%.

As to `Cc1cc(N)nc2c1c(C)nn2-c1ncc(C(F)(F)F)cc1Cl`, the inhibition was -20.8%. Turning to `Cc1noc(CNC(=O)c2cc(-c3ccco3)on2)n1`, the inhibition was -29.2%.

As for `COc1ccc(/C=C/C(=O)Nc2ccc3c(c2)OCCO3)cc1Br`, the inhibition was 76.8% (active). For the compound `O=C(N[C@H]1C[C@@H]2C[C@H]1N(C(=O)c1ccc3c(c1)OCO3)C2)c1ccccc1`, the inhibition is -126%. As for `CN(c1ccccc1)c1nc(=O)n(CC(=O)Nc2ccc3c(c2)OCCO3)c2ccccc12`, the inhibition was 41.9% (active). The figure for `CS(=O)(=O)N1CCC2(CC1)CN(C(=O)c1ccc3[nH]ccc3c1)Cc1ccccc1O2` is 7.47%.

For `O=C(Cc1ccccc1F)N1CCCC(c2[nH]nc3nccnc23)C1` (centres undefined), the inhibition is 1.05%. With `N#Cc1cccc(CSc2ncnc(N)n2)c1`, the inhibition was 39.9% (active). For the compound `CCCCc1nc2sc3c(SCC(=O)NCc4ccccc4)ncnc3c2c2c1CCC2`, the inhibition was 54.5% (active).

In the case of `COc1cc(-c2nnc(SCC(=O)Nc3ccc(Br)cc3)n2CCc2ccccc2)cc(OC)c1OC`, the inhibition was -5.36%. The figure for `Cc1ccc(CCNCc2c(C(=O)O)n(C)c3ccccc23)cc1` is -5.83%; for `COc1ccc(-c2cnc(SCCNC(=O)c3cccc(F)c3)[nH]2)cc1` it is 12.3%. Regarding `CCOc1ccccc1NC(=O)Nc1cc(-c2nc3ccccc3o2)ccc1OC`, the inhibition was 30.8% (active).

Consider `Cc1nc2ccccc2n1CCNC(=O)c1ccccc1Cl`, for which the inhibition is -3.71%. Take `N#Cc1ccc(C(=O)N2CCN(c3cc(-c4ccccc4)[nH]n3)CC2)cc1`: the inhibition was -11%. For the compound `O=C(NCCc1ccccc1)c1ccc2c(=O)n(Cc3ccco3)c(=O)n(Cc3cccc([N+](=O)[O-])c3)c2c1`, the inhibition is 73.4% (active). The same measure for `Cc1cccc(C)c1NC(=O)c1nnn(-c2ccc3noc(-c4ccccc4)c3c2)c1C`: 8.24%.

For `Cc1nc(SCC#N)c2oc3ccccc3c2n1`, the inhibition was -1.32%. The figure for `CN1C(=O)[C@H](Cc2ccccc2)N(C)C(=O)[C@@H]2[C@H]1CCN2C(=O)Nc1cccc(C#N)c1` is -9.42%. For the compound `CC1CCc2c(sc3nc(CC#N)[nH]c(=O)c23)C1` (centres undefined), the inhibition is -258%. Consider `CC(=O)C[n+]1cc(-c2ccc(C)cc2)n2c1CCC2`, for which the inhibition is -0.406%. Take `CC1CCN(S(=O)(=O)N2CCCC(C(=O)Nc3ccccc3Cl)C2)CC1` (centres undefined): the inhibition is -2.94%.

As to `CN(C)C(=O)CN1CCC2(CC1)CN(Cc1ccccn1)C(=O)CO2`, the inhibition is 8.76%. Take `Cc1ccc(C)c(NC(=O)c2cn(C)cc3c(=O)n(-c4ccccc4)nc2-3)c1`: the inhibition is 2.87%.

Take `Cc1cc(NC(=O)COC(=O)c2cccc(C)c2O)ccc1Br`: the inhibition is 5.74%. The same measure for `CCC(Cc1ccccc1)NS(=O)(=O)c1ccc2c(c1)NC(=O)CS2` (centres undefined): 37.3% (active); for `Cc1ccc(NS(=O)(=O)c2cc3n(c2)CCN(C)C3=O)cc1`: -5.99%. The figure for `O=C(Nc1ccc2c(c1)OCO2)N1CCCCCC1` is -1.57%; for `O=C(NCc1ccc2c(c1)OCO2)c1cncc(NS(=O)(=O)c2ccc3c(c2)OCCO3)c1` it is 4.62%; for `Cc1ccnc(Nc2nc(-c3ccccc3)c3cc(Cl)ccc3n2)n1` it is 12.6%. Consider `CC(C)Cc1cc(-c2nn3c(-c4ccccc4Cl)nnc3s2)n[nH]1`, for which the inhibition is 30.4% (active).
